The structures appear in SMILES notation. About 140 (6.1%) of roughly 2,300 compounds were called active. Inconclusive results (about 18%) are left out. These entries were drawn from the full list. Values without a mark were called inactive. The call rests on the fitted dose curve; in most records, active means well fitted activation curve with a large enough effect; inconclusive means small, poorly fitted or top-dose-only effect; inactive means flat fitted curve, though single readings scatter.
Potency means the concentration at half of the fitted maximal effect.

Chain of D(2) dopamine receptor (Homo sapiens) (P14416 whole entry, looked up): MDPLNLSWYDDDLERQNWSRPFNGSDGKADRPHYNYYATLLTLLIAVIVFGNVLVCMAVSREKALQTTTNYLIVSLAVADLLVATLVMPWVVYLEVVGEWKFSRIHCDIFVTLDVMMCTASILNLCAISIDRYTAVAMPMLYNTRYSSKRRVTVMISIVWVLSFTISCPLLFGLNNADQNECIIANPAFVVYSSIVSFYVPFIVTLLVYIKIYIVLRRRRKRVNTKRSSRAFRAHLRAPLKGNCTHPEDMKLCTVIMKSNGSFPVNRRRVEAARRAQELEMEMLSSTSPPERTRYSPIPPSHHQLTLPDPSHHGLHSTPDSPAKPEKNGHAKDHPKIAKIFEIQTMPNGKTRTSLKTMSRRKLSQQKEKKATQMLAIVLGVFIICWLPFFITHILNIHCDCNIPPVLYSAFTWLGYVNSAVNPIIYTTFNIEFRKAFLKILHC

The target of this experiment is D(2) dopamine receptor (Homo sapiens) (UniProt P14416). Kind of experiment: qHTS of D3 Dopamine Receptor Agonist: D2 Dopamine Receptor B-arrestin Agonist Counterscreen. Further: nearly all actives have a fitted effect of over 70% in size. On activation: % of control where 0% means no effect. The following applies: DiscoveRx PathHunter D2 beta-arrestin, luminescence, 90 min; series mostly up to 76.9 µM; activation: at the top concentration. The text has this:
D3 DARs represent a very important target for the treatment of several neuropsychiatric disorders. Indeed, one of the most promising therapeutic applications for the D3 DAR is in the area of addiction and related disorders. […] These findings have been observed with a number of addictive substances including cocaine, amphetamine, nicotine, and alcohol. […] Increased D3 DAR activity can thus lead to neuroprotective and neurorestorative actions in the CNS. […] This assay is used to profile the activity of the identified D3 dopamine receptor agonist against the D2 dopamine receptor. Greater than 10% of the maximum dopamine agonist response is desired for this assay. NIH Molecular Libraries Probe Production Centers Network [MLPCN] NIH Chemical Genomics Center [NCGC] MLPCN Grant: NS064831 Assay Submitter (PI): David Sibley
DiscoveRx D2 cells were thawed from frozen stock and seeded at 2,100 cells/ 3 uL/well media (DiscoveRx Plating Reagent 2) with MultiDrop Combi dispenser (Thermo Scientific, Logan, UT) onto white tissue culture treated 1536-well Aurora plates (Brooks Automation, Chelmsford, MA) and allowed to attach overnight at 37 deg C, 5% CO2. Next, 23 nL/well of compound solutions in DMSO were added with a pintool transfer (Kalypsis, San Diego, CA). […] The rest of the plate was dispensed with buffer only, 1 uL/well as well. The cells were stimulated by compounds or dopamine control for 90 minutes at 37 deg C, 5% CO2, after which 1.5 ul/well of DiscoveRx detection reagent was added with BioRAPTR FRD dispenser. The detection reagent was prepared by mixing of Galacton Star Substrate, Emerald II solution and PathHunter buffer (supplied by the assay kit) together at 1:5:19 proportion accordingly just prior to dispensing. The plates were incubated at ambient temperature for 1 hour and then the luminescent signal was read on ViewLux plate reader (PerkinElmer, Waltham, MA).
Background: In qHTS, concentration-response curves come from the screen itself.
As for `Cc1cc(C(=O)NNC(=O)c2ccccc2O)c(C)o1`, the “activation” value is -1.85%.

Consider `CC(C)c1ccc2c(c1)c(SC(C)(C)C)c(CC(C)(C)C(=O)O)n2Cc1ccc(Cl)cc1`, for which the “activation” value was 11.4%.

Turning to `C/C(=N\NC(=S)NC1CCCCC1)c1ccc(C)o1`, the “activation” value was 17.6%.

On to `O=c1oc(-c2ccccc2NS(=O)(=O)c2ccc(Cl)cc2)nc2ccccc12`, for which the “activation” value is -0.237%.

`O=C(C1CC(=O)N(c2ccc(F)cc2)C1)N1CCN(c2ccccc2)CC1` (centres undefined): the “activation” value is -2.2%.

Consider `CC1(C)CC(=O)C=C(c2ccc3ncccc3c2)C1`, for which the “activation” value is -1.87%.

As to `O=C(Nc1cccc(-c2nc3ccccc3[nH]2)c1)c1ccc(C(=O)Nc2cccc(-c3nc4ccccc4[nH]3)c2)cc1`, the “activation” value is 4.47%.

On to `CCC(=O)Nc1ccc(C(=O)N2CCN(C(=O)c3ccco3)CC2)cc1`, for which the “activation” value was -1.66%.

For the compound `O=C(Nc1cccnc1Cl)c1cc(-c2cccc(Cl)c2)on1`, the “activation” value was -2.13%.

Turning to `CCN(CCCNC(=O)c1ccc2c(c1)NC(=O)CN2C)c1cccc(C)c1`, the “activation” value was 9.85%.

In the case of `O=C1CC[C@H](O)CCN1[C@H](CSc1ccc(Br)cc1)Cc1ccccc1`, the “activation” value is 0.237%.

As for `O=C(COc1coc(CN2CCN(c3ccccc3)CC2)cc1=O)Nc1ccccc1F`, the “activation” value was 18.8%.

On to `CCC(=O)c1ccc(OCC(=O)Nc2ccc(N3CCCCC3)cc2)cc1`, for which the “activation” value was -0.473%.

On to `CC(CCc1ccccc1)NCC(O)c1cccc([N+](=O)[O-])c1` (centres undefined), for which the “activation” value was 11.9%.

`O=S(=O)(c1ccc(F)cc1)N1CC=C(c2ccccc2)CC1`: the “activation” value was 1.2%.

In the case of `CC(=O)C[C@@H](O)CC(=O)[C@H]1OC(=O)CCCCCCc2ccccc21`, the “activation” value is -0.828%.

As for `O=C(c1ccc2c(c1)OCCO2)C1CCN(S(=O)(=O)c2cccc(F)c2)CC1`, the “activation” value was 1.28%.

Consider `COc1ccc(NC(C)=O)cc1NC(=O)CN1CCN(c2ccccn2)CC1`, for which the “activation” value is 11.8%.

As for `Cc1c(C(=O)Nc2cccc(-c3nnc4n3CCCCC4)c2)oc2ccccc12`, the “activation” value was -2.93%.

Turning to `CN1CCN(S(=O)(=O)c2cccc(C(=O)Nc3sccc3C#N)c2)CC1`, the “activation” value was -0.355%.

On to `Cc1cc(C)c(/C=C2\C(=O)Nc3ccccc32)[nH]1`, for which the “activation” value was -6.49%.

In the case of `O=C(CCCn1c(=O)[nH]c2cc(Cl)ccc2c1=O)NCCN1CCN(c2ccccc2)CC1`, the “activation” value was 10.7%.

Consider `O=C(OCc1nc2ccccc2[nH]1)C1CCCCC1`, for which the “activation” value was 10.5%.

Take `CNCC(O)c1ccc(O)c(O)c1` (centres undefined): the Potency is 17.8 µM (active).

Consider `O=C(c1ccco1)N1CCN(Cc2cccc(C(F)(F)F)c2)CC1`, for which the Potency is 31.6 µM (active).

Consider `CNC(=O)NC(=O)C(C)N1CCN(C/C=C/c2ccccc2)CC1` (centres undefined), for which the “activation” value was 5.3%.

As to `CC(C)(C)n1ncc2c(=O)n(Cc3c(Cl)cccc3Br)cnc21`, the “activation” value was 6.34%.

Consider `Cc1ccccc1OCC(O)CN1CCN(c2ccccn2)CC1` (centres undefined), for which the “activation” value is 7.71%.

As for `O=C(CN1CCN(S(=O)(=O)c2cc(Cl)ccc2Cl)CC1)c1ccc(O)c(O)c1`, the “activation” value was 13.6%.

As to `CC(C)c1ccc(OCC(O)CN2CCN(c3ccccn3)CC2)cc1` (centres undefined), the Potency was 39.8 µM (active).

As for `CN(CCO)S(=O)(=O)c1ccc2c(c1)C(=O)c1cc(S(=O)(=O)N(C)CCO)ccc1-2`, the “activation” value is -1.49%.

`CC(=C1C(=O)c2ccccc2C1=O)N1CCN(c2ccccn2)CC1`: the “activation” value is 24.7%.

Regarding `CCOC(=O)[C@H]1[C@H]2COc3ccc(C)cc3[C@@H]2N2C(=O)CN(Cc3ccc(F)cc3)C(=O)[C@@]12C`, the “activation” value was 5.21%.

In the case of `CCC(CC)NC(=O)/C=C/c1cccc([N+](=O)[O-])c1`, the “activation” value was -0.402%.

`Cc1ccccc1Nc1nc(N)nc(CN2CCN(c3ccccn3)CC2)n1`: the “activation” value was -0.216%.

For `Cc1n[nH]c(C)c1S(=O)(=O)N1CCCC(C(=O)NCC2COc3ccccc3O2)C1` (centres undefined), the “activation” value is 0.0237%.

In the case of `Cc1ccc(CN2CCN(c3ncccn3)CC2)c(C)c1`, the Potency was 50.1 µM (active).

For `O=c1cc(CCl)nc2scc(-c3ccccc3)n12`, the “activation” value is -4.57%.

Turning to `O=C(O[C@H]1[C@H](Cc2ccccc2)NS(=O)(=O)[C@H]2C[C@@H]3C=C[C@]12O3)c1ccc([N+](=O)[O-])cc1`, the “activation” value is -0.26%.

Turning to `O=C(CN1CCN(c2ccccn2)CC1)NC1CCCCC1`, the “activation” value is 8.31%.

`O=C(Cc1csc(Nc2nc(=S)[nH]c3ccccc23)n1)NCCCN1CCN(c2cccc(Cl)c2)CC1`: the “activation” value is -1.51%.

On to `CCCN1CC=C2C(C#N)=C(N)C(C#N)(C#N)C(c3cc(OC)ccc3OC)C2C1` (centres undefined), for which the “activation” value is -1.56%.

Regarding `COc1cccc(NC(=O)C2CCCN(c3ncnc4c3nc3n4CCCCC3)C2)c1` (centres undefined), the “activation” value is -3.08%.

In the case of `c1ccc(-c2cnc(CN3CCN(c4ccccc4)CC3)o2)cc1`, the “activation” value is 9.03%.

In the case of `Cn1c(C(=O)NCCCN2CCN(c3cccc(Cl)c3)CC2)cc2c(=O)n(C)c3ccccc3c21`, the “activation” value is 9.01%.

With `Cc1ccc(O)c(-c2cc(C(=O)Nc3c(C)n(C)n(-c4ccccc4)c3=O)[nH]n2)c1`, the “activation” value is -2.19%.

Turning to `Cn1c(=O)c(=O)n(C)c2cc(S(=O)(=O)NCCN3CCN(c4ccccc4F)CC3)ccc21`, the “activation” value is 21.6%.

In the case of `O=C1c2cccc3cccc(c23)N1CN1CCN(c2ccccn2)CC1`, the “activation” value is 21.1%.

For the compound `CCC(=O)Nc1ccc2c(c1)nc(CCN1CCN(c3ccccn3)CC1)n2C`, the “activation” value was 26.1%.

The values are drawn from PubChem BioAssay AID720507 (National Center for Advancing Translational Sciences (NCATS), 2013).
